Results filed as inconclusive are left out. Calls of active or inactive are those of the source. How the source made its calls, unless noted: active means hit-call score of the fitted dose curve at least 0.9, where 1 is the maximum; inactive means score below 0.9.
How the values were obtained:
[1] = ATG_CMV_CIS: Attagene CIS-FACTORIAL HepG2 Assay for human CMV (Internal Marker) (AID 2282928); details: HepG2 CMV promoter reporter, transcription factor profiling; actives raise or lower the signal;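 further: endpoint acts as a background internal control marker rather than a target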
How it was run: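 24 h chemical treatment, HepG2 with transient multi-reporter transfection; RNA → oligo(dT) RT → PCR → 6-FAM extension → HpaI digest → CE fluorescence. Bidirectional fit, DMSO negative control.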

[2] = ATG_DR4_LXR_CIS: Attagene CIS-FACTORIAL HepG2 Assay for human Liver X Receptor (LXR), DR4 submotif (AID 2282929); details: HepG2 Attagene DR4 cis-reporter, mRNA transcription; actives raise or lower the signal
How it was run: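 Measures endogenous transcription factor activity via a DR4-driven reporter transcript in human HepG2 cells. Compounds incubated 24 h; mRNA quantified by RT-PCR and capillary electrophoresis, analysed as gain or loss of signal versus DMSO.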

[3] = molecular target: Transcription factor E2F1 (Homo sapiens) (UniProt Q01094); experiment: ATG_E2F_CIS: Attagene CIS-FACTORIAL HepG2 Assay for human E2F Transcription Factor 1 (AID 2282935); details: HepG2 Attagene cis-reporter, E2F reporter RNA transcripts; actives raise or lower the signal
Transcription factor E2F1 (Homo sapiens), sequence (Q01094 whole entry, looked up): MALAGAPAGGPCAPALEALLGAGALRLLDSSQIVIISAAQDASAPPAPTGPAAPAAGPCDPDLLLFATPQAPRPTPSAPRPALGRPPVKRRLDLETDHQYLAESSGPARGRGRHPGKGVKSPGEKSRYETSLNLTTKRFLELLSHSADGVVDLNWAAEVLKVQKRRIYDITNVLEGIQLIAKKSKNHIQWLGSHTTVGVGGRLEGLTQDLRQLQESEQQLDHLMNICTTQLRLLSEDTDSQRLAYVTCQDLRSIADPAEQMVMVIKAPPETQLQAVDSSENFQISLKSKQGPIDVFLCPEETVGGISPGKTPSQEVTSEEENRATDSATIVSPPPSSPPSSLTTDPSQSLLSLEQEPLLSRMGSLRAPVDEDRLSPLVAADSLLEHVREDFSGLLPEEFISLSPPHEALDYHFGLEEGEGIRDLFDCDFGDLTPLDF
How it was run: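 In this cis-factorial format, endogenous factor activity drives transfected reporters in HepG2; transcripts collected at 24 h are quantified by fluorescence after RT-PCR and capillary separation.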

[4] = ATG_M_19_CIS: Attagene CIS-FACTORIAL HepG2 Assay for M19 Transcription Factor (Internal Marker) (AID 2282939); details: HepG2 Attagene CIS-FACTORIAL M19 internal marker reporter; actives raise or lower the signal
How it was run: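 Chemical-treated HepG2 (24 h) with MRTU constructs; reporter transcripts detected by fluorescent RT-PCR fragment analysis on capillary electrophoresis. Internal background marker, DMSO as baseline.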

[5] = molecular target: Hepatocyte nuclear factor 3-beta (Homo sapiens) (UniProt Q9Y261); experiment: ATG_FoxA2_CIS: Attagene CIS-FACTORIAL HepG2 Assay for human Forkhead box A2 (FOXA2) (AID 2282942); details: HepG2 cis-reporter transcription factor activity, 24 h; actives raise or lower the signal
Hepatocyte nuclear factor 3-beta (Homo sapiens), sequence (Q9Y261 whole entry, looked up): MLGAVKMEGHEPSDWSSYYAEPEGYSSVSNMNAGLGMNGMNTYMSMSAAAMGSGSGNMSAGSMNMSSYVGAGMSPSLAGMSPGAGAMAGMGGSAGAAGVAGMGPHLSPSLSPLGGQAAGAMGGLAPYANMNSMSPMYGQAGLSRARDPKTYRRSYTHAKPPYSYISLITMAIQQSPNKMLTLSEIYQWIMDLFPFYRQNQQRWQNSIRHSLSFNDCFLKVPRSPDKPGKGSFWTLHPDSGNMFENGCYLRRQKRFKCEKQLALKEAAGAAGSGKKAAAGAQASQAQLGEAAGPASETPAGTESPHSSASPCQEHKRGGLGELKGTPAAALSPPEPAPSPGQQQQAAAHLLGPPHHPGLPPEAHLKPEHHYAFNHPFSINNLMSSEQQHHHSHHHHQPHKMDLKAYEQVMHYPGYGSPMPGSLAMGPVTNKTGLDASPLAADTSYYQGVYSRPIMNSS
How it was run: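 In transiently transfected human HepG2 cells, promoter-driven reporter mRNA levels after 24 h chemical exposure are determined via RT-PCR with capillary electrophoresis. DMSO serves as baseline for bidirectional fitting.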

[6] = ATG_ISRE_CIS: Attagene CIS-FACTORIAL HepG2 Assay for human Interferon Regulatory Factor 1 (IRF1) binding to an Interferon-Stimulated Response Element (ISRE) (AID 2282948); details: HepG2 ISRE cis-reporter (Attagene), mRNA transcription readout; actives raise or lower the signal
How it was run: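 Multiplexed mRNA reporter readout in human liver HepG2 cells: cis-element-driven reporters transfected, compound added for 24 h, transcripts amplified, fluorescently labelled and sized by capillary electrophoresis; curve fitting bidirectional against DMSO.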

[7] = molecular target: Hypoxia-inducible factor 1-alpha (Homo sapiens) (UniProt Q16665); experiment: ATG_HIF1a_CIS: Attagene CIS-FACTORIAL HepG2 Assay for human Hypoxia Inducible Factor 1 (HIF1A) (AID 2282951); details: HepG2 Attagene cis-factorial HIF1a reporter transcription; actives raise or lower the signal
Hypoxia-inducible factor 1-alpha (Homo sapiens), sequence (Q16665 whole entry, looked up): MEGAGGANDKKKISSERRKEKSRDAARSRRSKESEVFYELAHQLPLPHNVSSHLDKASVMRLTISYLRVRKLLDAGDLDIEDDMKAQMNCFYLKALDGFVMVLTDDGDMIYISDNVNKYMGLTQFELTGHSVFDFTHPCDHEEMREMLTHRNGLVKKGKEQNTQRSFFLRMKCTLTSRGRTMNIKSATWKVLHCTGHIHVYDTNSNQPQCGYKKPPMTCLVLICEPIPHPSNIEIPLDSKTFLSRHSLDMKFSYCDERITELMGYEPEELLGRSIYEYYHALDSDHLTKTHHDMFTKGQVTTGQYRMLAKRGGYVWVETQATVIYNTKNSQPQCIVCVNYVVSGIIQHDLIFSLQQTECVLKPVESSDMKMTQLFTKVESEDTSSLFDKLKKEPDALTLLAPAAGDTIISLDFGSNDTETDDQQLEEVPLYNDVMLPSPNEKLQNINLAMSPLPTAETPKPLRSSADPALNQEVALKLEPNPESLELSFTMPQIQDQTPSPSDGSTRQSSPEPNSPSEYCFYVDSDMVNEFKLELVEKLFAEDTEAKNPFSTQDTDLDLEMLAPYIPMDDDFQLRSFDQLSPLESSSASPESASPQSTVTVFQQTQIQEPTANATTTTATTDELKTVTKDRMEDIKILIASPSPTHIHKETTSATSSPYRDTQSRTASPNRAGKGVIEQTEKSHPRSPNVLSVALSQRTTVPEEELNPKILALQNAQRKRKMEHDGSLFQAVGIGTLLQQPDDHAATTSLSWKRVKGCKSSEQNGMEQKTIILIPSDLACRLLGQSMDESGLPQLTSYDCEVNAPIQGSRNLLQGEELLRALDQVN
How it was run: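 In this multiplexed cell assay, HepG2 cells bearing transfected cis reporters are dosed for 24 h and reporter mRNA is read by RT-PCR plus capillary electrophoresis; signal increases and decreases are both scored against DMSO.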

[8] = molecular target: Hepatocyte nuclear factor 6 (Homo sapiens) (UniProt Q9UBC0); experiment: ATG_HNF6_CIS: Attagene CIS-FACTORIAL HepG2 Assay for human Hepatocyte Nuclear Factor 6 (HNF6) (AID 2282952); details: HepG2 Attagene cis-factorial HNF6 reporter transcription; actives raise or lower the signal
Hepatocyte nuclear factor 6 (Homo sapiens), sequence (Q9UBC0 whole entry, looked up): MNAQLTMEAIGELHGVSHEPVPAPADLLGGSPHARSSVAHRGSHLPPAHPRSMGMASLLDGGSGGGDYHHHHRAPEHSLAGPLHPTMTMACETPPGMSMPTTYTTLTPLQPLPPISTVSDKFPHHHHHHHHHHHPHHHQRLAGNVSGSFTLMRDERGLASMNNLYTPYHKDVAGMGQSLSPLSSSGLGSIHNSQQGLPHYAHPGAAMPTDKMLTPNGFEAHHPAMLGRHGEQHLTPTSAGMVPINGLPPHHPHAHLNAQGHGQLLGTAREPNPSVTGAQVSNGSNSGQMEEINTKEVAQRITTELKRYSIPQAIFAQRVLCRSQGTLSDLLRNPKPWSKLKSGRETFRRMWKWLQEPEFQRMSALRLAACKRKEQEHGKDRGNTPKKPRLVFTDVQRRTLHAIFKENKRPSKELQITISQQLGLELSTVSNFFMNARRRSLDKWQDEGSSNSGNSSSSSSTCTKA
How it was run: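 Endogenous transcription factor activity in human HepG2 liver cells was captured through cis-regulated reporter constructs. After 24 h treatment, reporter mRNA was measured by RT-PCR with capillary electrophoresis, and activity was fitted in both directions relative to DMSO.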

[9] = molecular target: Heat shock factor protein 1 (Homo sapiens) (UniProt Q00613); experiment: ATG_HSE_CIS: Attagene CIS-FACTORIAL HepG2 Assay for human Heat Shock Transcription Factor 1 (HSE) (AID 2282953); details: HepG2 HSE cis-reporter, Attagene RNA transcription; actives raise or lower the signal
Heat shock factor protein 1 (Homo sapiens), sequence (Q00613 whole entry, looked up): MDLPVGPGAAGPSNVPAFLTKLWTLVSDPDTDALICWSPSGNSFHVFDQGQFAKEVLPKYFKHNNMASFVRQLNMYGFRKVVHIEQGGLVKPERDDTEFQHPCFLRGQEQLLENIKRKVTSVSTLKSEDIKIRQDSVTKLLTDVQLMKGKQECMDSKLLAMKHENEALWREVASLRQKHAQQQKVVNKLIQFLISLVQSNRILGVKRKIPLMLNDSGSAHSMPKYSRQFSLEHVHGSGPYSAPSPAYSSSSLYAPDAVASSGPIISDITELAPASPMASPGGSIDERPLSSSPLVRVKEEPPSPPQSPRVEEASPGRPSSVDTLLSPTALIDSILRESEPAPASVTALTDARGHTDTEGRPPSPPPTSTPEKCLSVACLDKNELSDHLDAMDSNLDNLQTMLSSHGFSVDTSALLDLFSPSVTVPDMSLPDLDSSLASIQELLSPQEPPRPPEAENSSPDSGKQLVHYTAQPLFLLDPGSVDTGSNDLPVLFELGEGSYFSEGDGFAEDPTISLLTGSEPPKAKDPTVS
How it was run: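 Liver-derived HepG2 cells carry transiently introduced multiple reporter units governed by cis promoters. Reporter RNA measured 24 h post-dose through reverse transcription, PCR amplification, fluorescent labelling and capillary electrophoresis, normalised to DMSO.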

[10] = ATG_RORE_CIS: Attagene CIS-FACTORIAL HepG2 Assay for human RAR-related Orphan Receptor Element (RORE) (AID 2282959); details: HepG2 Attagene cis-factorial RORE reporter, mRNA; actives raise or lower the signal
How it was run: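 Fluorescence intensity of reporter-specific cDNA fragments, separated by capillary electrophoresis, gives the signal. Source: HepG2 liver cells transiently transfected with cis-element reporters and exposed 24 h; DMSO-normalized bidirectional fit.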

[11] = ATG_Sox_CIS: Attagene CIS-FACTORIAL HepG2 Assay for human SRY-box transcription factor (SOX) (AID 2282960); details: HepG2 Attagene cis-factorial SOX reporter, mRNA; actives raise or lower the signal
How it was run: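 After 24 h of chemical treatment, transfected HepG2 reporter cells are lysed for total RNA. Transcript levels come from RT-PCR with labelled primer extension and capillary electrophoresis, analysed bidirectionally versus DMSO.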

[12] = ATG_TGFb_CIS: Attagene CIS-FACTORIAL HepG2 Assay for human Transforming Growth Factor (TGF) (AID 2282967); details: HepG2 Attagene CIS TGFb reporter, mRNA transcription; actives raise or lower the signal
How it was run: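 Liver HepG2 line, cis-factorial reporter panel, 24 h dosing. Quantitation: RT-PCR products labeled with 6-FAM, cut with HpaI, resolved by capillary electrophoresis; DMSO-referenced bidirectional analysis.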

[13] = ATG_VDRE_CIS: Attagene CIS-FACTORIAL HepG2 Assay for human Vitamin D Receptor Element (VDRE) (AID 2282968); details: HepG2 VDRE cis-reporter transcription, actives raise or lower the signal
How it was run: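 Transfected HepG2 reporter cells, chemical treatment 24 h. RNA isolated, cDNA amplified with reporter-specific primers, products analysed by capillary electrophoresis. Endpoint fitted in both directions versus DMSO.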

[14] = ATG_M_06_TRANS: Attagene TRANS-FACTORIAL HepG2 Assay for M06 Transcription Factor (Internal Marker) (AID 2282983; active means hit-call score of the fitted dose curve at least 0.9, where 1 is the maximum); details: HepG2 Attagene TRANS M06 internal marker reporter
How it was run: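 Human liver HepG2 cells bearing transiently transfected chimeric NR-GAL4 reporter units were treated with chemicals for 24 h. Total RNA was reverse-transcribed, reporter sequences amplified and labelled, then quantified by capillary electrophoresis. Activity was fitted upward relative to DMSO.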

[15] = ATG_NFI_CIS: Attagene CIS-FACTORIAL HepG2 Assay for human Nuclear Factor I (NFI) (AID 2282989); details: HepG2 cis-regulatory reporter, NFI response element transcription; actives raise or lower the signal
How it was run: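 Transfected HepG2 liver cells, exposed 24 h, supplied total RNA for oligo(dT) reverse transcription and reporter-specific PCR. Labelled, HpaI-cut fragments were sized by capillary electrophoresis; DMSO set the baseline for bidirectional fitting.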

[16] = molecular target: Myc proto-oncogene protein (Homo sapiens) (UniProt P01106); experiment: ATG_Myc_CIS: Attagene CIS-FACTORIAL HepG2 Assay for human Myelocytomatosis (Myc) Proto-Oncogene Transcription Factor (AID 2282990); details: HepG2, Attagene cis-reporter transcription factor activity; actives raise or lower the signal
Myc proto-oncogene protein (Homo sapiens), sequence (P01106 whole entry, looked up): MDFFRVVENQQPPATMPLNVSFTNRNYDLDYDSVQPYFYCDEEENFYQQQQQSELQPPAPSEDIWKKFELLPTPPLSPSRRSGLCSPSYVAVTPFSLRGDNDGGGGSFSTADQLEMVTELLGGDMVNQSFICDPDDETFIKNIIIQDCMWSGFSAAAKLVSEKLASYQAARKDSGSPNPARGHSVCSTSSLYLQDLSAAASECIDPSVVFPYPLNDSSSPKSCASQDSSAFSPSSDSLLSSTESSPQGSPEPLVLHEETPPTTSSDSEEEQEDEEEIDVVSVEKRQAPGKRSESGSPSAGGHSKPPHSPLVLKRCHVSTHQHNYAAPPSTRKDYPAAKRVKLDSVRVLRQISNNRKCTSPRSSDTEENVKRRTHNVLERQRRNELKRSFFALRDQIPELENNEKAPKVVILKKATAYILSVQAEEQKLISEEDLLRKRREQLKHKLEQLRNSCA
How it was run: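 DMSO-normalised, bidirectionally fitted reporter mRNA signal. HepG2 cells transfected with cis reporter constructs, treated 24 h; transcripts detected by RT-PCR, 6-FAM primer extension and CE.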

[17] = ATG_NRF2_ARE_CIS: Attagene CIS-FACTORIAL HepG2 Assay for human Nuclear Factor Erythroid 2 Related Factor 2 (NFR2) response to Antioxidant Response Elements (ARE) (AID 2282992); details: HepG2 Attagene ARE/NRF2 reporter, transcription factor activity; actives raise or lower the signal;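 on AC50: reporter mRNA level measured by RT-PCR and capillary electrophoresis fluorescence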
How it was run: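 Endogenous transcription factor activity in human liver HepG2 cells is tracked via a cis-element-driven reporter within a multiplexed set. mRNA induction is read by RT-PCR and capillary electrophoresis after 24 h, with DMSO as baseline.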

[18] = molecular target: Cellular tumor antigen p53 (Homo sapiens) (UniProt P04637); experiment: ATG_p53_CIS: Attagene CIS-FACTORIAL HepG2 Assay for human p53 Transcription Factor (AID 2282994); details: HepG2 p53 cis-element reporter, Attagene mRNA; actives raise or lower the signal
Cellular tumor antigen p53 (Homo sapiens), sequence (P04637 whole entry, looked up, the tested form may be a part): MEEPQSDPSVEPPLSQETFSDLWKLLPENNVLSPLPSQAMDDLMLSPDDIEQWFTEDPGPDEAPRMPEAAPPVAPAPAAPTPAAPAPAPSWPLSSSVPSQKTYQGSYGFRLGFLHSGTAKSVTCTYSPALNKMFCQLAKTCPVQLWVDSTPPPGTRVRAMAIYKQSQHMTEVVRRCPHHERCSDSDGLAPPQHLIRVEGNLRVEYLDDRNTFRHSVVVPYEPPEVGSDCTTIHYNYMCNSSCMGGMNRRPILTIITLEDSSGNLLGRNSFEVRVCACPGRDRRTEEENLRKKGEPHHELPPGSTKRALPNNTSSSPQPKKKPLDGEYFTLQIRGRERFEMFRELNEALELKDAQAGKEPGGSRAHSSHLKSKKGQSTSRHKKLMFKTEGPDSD
How it was run: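 Steps: transfect HepG2 with multiplexed cis reporter constructs; dose chemicals 24 h; extract RNA, reverse-transcribe, PCR-amplify reporter sequences; FAM-label, HpaI-digest, resolve fragments by CE. Activity fitted both directions relative to DMSO.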

[19] = molecular target: Nuclear receptor subfamily 1 group I member 2 (Homo sapiens) (UniProt O75469); experiment: ATG_PXR_TRANS: Attagene TRANS-FACTORIAL HepG2 Assay for human Pregnane X Receptor (PXR) (AID 2283008; active means hit-call score of the fitted dose curve at least 0.9, where 1 is the maximum)
Nuclear receptor subfamily 1 group I member 2 (Homo sapiens), sequence (O75469 whole entry, looked up, the tested form may be a part): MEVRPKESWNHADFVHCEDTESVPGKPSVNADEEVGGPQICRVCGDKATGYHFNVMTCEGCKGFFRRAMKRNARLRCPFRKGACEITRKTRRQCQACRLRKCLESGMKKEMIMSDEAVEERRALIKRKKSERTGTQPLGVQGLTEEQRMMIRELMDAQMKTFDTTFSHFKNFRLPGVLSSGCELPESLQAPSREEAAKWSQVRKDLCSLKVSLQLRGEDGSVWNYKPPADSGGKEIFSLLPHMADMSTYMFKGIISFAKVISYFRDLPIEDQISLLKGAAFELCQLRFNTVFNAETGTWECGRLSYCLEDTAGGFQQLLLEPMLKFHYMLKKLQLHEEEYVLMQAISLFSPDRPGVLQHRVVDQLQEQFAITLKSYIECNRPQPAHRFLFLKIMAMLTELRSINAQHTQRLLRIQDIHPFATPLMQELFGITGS
How it was run: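 HepG2 transfected (FuGene 6) with GAL4-UAS reporter units + PXR-Gal4 chimera; dosed 24 h. Total RNA → oligo(dT) RT → PCR → 6-FAM primer extension → HpaI cut → CE. Gain-of-signal vs DMSO.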

[20] = ATG_TA_CIS: Attagene CIS-FACTORIAL HepG2 Assay for human TA Basal Promoter (AID 2282964); details: HepG2 Attagene CIS-factorial TA basal promoter reporter; actives raise or lower the signal
How it was run: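 Background internal-marker endpoint from a 52-component HepG2 cis-reporter panel. Cells treated 24 h; reporter transcripts quantified via RT-PCR and CE fluorescence against DMSO baseline.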

Measured: AC50

O=C1NC(=O)[C@@H]2CC=CC[C@H]12
not listed: [20]
inactive: all other assays above

O=C1CCCCCCCCCCCCCC1
active: [2] 49.4 µM | [9] 62.1 µM | [16] 23.6 µM | [17] 32.6 µM | [19] 26.6 µM
not listed: [11]
inactive: all other assays above

CN1CCCC1
active: [17] 26.2 µM
not listed: [6]
inactive: all other assays above

C=CC(C)(CCC=C(C)C)OC(=O)c1ccccc1 (configuration not stated)
active: [1] 100 µM | [2] 34.2 µM | [16] 131 µM | [17] 98 µM | [19] 8.68 µM
not listed: [13] | [20]
inactive: all other assays above

CCOC(=O)CC(=O)OCC
not listed: [14] | [19] | [20]
inactive: all other assays above

O=C1NC(=O)C2CC=CCC12 (configuration not stated)
not listed: [6] | [11]
inactive: all other assays above

CCCCOC(=O)COc1ccc(Cl)cc1Cl
not listed: [14]
inactive: all other assays above

CCCCCCC1CCC(=O)O1 (configuration not stated)
not listed: [3] | [14]
inactive: all other assays above

From PubChem BioAssay (EPA / NIEHS)
